The source made the active and inactive calls.

The values below come from PubChem BioAssay.

The nature of assay [1]: optical density shifts of acrAB sulA E. coli – strain DRC41, OD650, 48 h, E. coli filamentation inducer project, primary screen (AID 1152).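 Also: E. coli MC1000 strain DRC41 lacking acrAB efflux pump and sulA.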 To be noted: higher = more signal, called active from +8 up or from −8 down.
Assay [2] is described as follows: probe aLefty1 binding on compound microarray – biochemical, small-molecule microarray, 635/667 nm fluorescence, primary screen (AID 1153).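 Also: score merges spot fluorescence with signal-to-noise ratio from the scanned slide images.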 To be noted: higher = more signal.
Assay [3] in a line: plasmodial surface anion channel blockers, osmotic lysis – cell-based, P. falciparum Indochina, OD700, 1 h, primary screen (AID 1154). As to conditions: P. falciparum Indochina infected RBC osmotic lysis, higher = more signal, called active from +8 up or from −8 down.
Assay [4] in a line: plasmodial surface anion channel blockers, osmotic lysis – cell-based, P. falciparum Indochina, OD700, 2 h, primary screen (AID 1155).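 Also: lysis reports solute entry through the parasite surface anion channel PSAC.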 To be noted: P. falciparum Indochina infected erythrocytes, higher = more signal, called active from +8 up or from −8 down.
The nature of assay [5]: changes in parasitized red cell lysis, either direction – P. falciparum Indochina, OD700, 3 h, PSAC antagonist project, primary screen (AID 1156). To be noted: P. falciparum-infected erythrocytes, osmotic lysis, higher = more signal, called active from +8 up or from −8 down.
Assay [6] in a line: plasmodial surface anion channel blockers, osmotic lysis – cell-based, P. falciparum Indochina, OD700, 18 h, primary screen (AID 1157). To be noted: P. falciparum Indochina infected erythrocytes, osmotic lysis OD700, 18 h; higher = more signal, called active from +8 up or from −8 down.
Assay [7] is described as follows: S6 kinase pathway phospho-S6 level changes – cell-based, A549, cytoblot, luminescence, serum-stimulated, primary screen (AID 1158).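 Also: serum-stimulated A549 lung adenocarcinoma cells; signal is phosphorylated S6 detected by cytoblot immunostaining with HRP secondary.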 To be noted: 5 h, higher = more signal.
The target in assay [8] is NADPH oxidase 2 (Homo sapiens) (UniProt P04839). Description: compounds shifting NOX2 Amplex Red fluorescence – cell-based, HEK293-NOX2, PMA-stimulated, NOX inhibitor project, primary screen (AID 1159). Also: test concentration not given here. To be noted: 45 min, higher = more signal, called active from +8 up or from −8 down.
In assay [9] the target is NADPH oxidase 4 (Homo sapiens) (UniProt Q9NPH5). As to the kind of experiment: compounds shifting NOX4 Amplex Red fluorescence – cell-based, HEK293-NOX4, tetracycline-induced, NOX inhibitor project, primary screen (AID 1160). As to conditions: HEK293-NOX4, Amplex Red H2O2 fluorescence, 45 min; higher = more signal, called active from +8 up or from −8 down.
Assay [10] concerns the target NADPH oxidase 5 (Homo sapiens) (UniProt Q96PH1). Description: compounds shifting NOX5 Amplex Red fluorescence – cell-based, HEK293-NOX5, NOX inhibitor project, primary screen (AID 1161). As to conditions: HEK293-NOX5, ionomycin, 45 min, higher = more signal.

Sequence of NADPH oxidase 2 (Homo sapiens) (P04839 whole entry, looked up): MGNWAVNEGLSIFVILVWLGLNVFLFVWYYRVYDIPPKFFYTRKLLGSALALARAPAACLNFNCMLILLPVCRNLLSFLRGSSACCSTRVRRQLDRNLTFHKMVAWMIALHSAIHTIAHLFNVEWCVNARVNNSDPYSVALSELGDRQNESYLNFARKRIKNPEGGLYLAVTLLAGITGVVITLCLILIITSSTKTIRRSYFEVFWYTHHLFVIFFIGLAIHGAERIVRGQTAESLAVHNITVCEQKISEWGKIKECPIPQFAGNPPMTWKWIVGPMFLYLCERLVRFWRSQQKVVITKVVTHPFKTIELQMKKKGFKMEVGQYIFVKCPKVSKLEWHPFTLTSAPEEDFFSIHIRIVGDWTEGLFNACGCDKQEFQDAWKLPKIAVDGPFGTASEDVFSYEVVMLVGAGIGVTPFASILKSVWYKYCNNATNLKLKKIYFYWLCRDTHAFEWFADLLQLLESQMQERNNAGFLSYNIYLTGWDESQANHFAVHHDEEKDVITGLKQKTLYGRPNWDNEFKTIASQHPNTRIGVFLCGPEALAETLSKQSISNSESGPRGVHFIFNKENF
Sequence of NADPH oxidase 5 (Homo sapiens) (Q96PH1 whole entry, looked up): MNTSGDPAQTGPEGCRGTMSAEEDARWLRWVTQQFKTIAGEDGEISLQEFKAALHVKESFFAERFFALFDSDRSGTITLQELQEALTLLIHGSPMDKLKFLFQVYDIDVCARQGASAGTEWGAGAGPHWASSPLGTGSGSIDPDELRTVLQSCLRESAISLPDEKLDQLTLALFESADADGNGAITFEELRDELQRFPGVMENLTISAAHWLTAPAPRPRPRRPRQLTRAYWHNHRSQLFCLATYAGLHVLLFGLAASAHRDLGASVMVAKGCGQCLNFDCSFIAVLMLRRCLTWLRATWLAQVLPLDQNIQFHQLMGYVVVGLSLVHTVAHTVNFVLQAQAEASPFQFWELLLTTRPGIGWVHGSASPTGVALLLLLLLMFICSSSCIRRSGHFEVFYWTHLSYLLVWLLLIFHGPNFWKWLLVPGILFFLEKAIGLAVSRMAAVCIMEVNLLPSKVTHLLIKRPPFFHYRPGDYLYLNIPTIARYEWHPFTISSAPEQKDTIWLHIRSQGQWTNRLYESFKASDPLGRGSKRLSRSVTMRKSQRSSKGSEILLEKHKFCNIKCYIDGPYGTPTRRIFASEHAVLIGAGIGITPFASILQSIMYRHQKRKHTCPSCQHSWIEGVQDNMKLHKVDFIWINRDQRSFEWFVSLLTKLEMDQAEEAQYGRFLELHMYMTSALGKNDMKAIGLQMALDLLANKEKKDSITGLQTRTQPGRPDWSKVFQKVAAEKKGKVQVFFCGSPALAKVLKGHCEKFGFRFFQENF
Sequence of NADPH oxidase 4 (Homo sapiens) (Q9NPH5 whole entry, looked up): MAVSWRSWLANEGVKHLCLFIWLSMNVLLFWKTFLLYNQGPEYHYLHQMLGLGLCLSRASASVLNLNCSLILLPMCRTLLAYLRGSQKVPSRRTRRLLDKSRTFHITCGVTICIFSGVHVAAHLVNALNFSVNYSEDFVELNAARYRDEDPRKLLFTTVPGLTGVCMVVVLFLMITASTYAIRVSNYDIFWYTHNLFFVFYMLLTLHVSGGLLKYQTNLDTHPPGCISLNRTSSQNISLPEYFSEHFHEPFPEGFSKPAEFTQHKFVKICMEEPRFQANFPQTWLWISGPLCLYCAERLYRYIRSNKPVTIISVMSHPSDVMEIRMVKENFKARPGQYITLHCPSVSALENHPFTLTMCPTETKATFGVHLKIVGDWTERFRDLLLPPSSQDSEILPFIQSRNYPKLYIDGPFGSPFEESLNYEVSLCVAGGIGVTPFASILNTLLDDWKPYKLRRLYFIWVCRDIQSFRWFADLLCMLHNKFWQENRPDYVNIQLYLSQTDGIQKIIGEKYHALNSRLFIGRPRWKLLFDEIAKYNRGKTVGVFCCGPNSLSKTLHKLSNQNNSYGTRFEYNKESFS

For `C=CCC(OC(C)=O)[C@@H]1[C@@H](N(Cc2cc3ccccc3o2)C(=O)c2ccc(-c3ccccc3)cc2)c2cc(OCCCO)ccc2N1C(=O)Cc1ccc2ccccc2c1` (stereo not given in full), the z-score in assay [1] was -0.0233 (inactive); in [3] it was 0.574 (inactive); in [4], -0.344 (inactive); in assay [5], -0.145 (inactive); in assay [6] it was 0.26 (inactive); in [7], 0.233. The z-score in assay [8] was 0.972 (inactive); in [9], -0.906 (inactive); in assay [10], 1.53. For the same compound, in assay [2], the composite z-score was -0.0984.

On to `CC(=O)n1cc(C(O)C2C=CC3C(=O)N(c4ccccc4)C(=O)C3N2Nc2ccc(C#N)cc2)c2ccccc21` (stereo not given), for which the z-score in [1] was -0.947 (inactive); in assay [3], 21.5 (active); in [4], 6.32 (inactive); in [5], 0.566 (inactive); in assay [6] it was 1.37 (inactive); in assay [7], -0.784. The figures for the z-score in assay [8], in assay [9] and in [10] were -1.15 (inactive), -4.31 (inactive) and -3.01, respectively. The compound also had a composite z-score in assay [2] of 0.201.

Turning to `CC(C)(C)OC(=O)CC[C@@]1(C(=O)NCC(O)CO)N=C(c2ccc(OCCCO)cc2)O[C@@H]1c1ccccc1` (stereo not given in full), the z-score in assay [1] is -0.0744 (inactive); in assay [3], 20.4 (active); in [4], 2.42 (inactive); in [5], 0.384 (inactive); in [6], 0.519 (inactive); in assay [7], 0.0391. The z-score in assay [8] is 0.0533 (inactive); in [9] it was 0.626 (inactive); in [10] it was 1.45. The compound also showed a composite z-score in assay [2] of 0.0004.

On to `CCCCN1CC=CC23O[C@@H]4/C=C\CCCOC(=O)C4[C@H]2C(=O)N(C(C)CO)[C@@H]3C1=O` (stereo not given in full), for which the z-score in assay [1] was 0.65 (inactive); in [3], 1.43 (inactive); in assay [4], 1.06 (inactive); in assay [5], 1.96 (inactive); in assay [6] it was 0.405 (inactive); in assay [7], 0.199. Further, the z-score is 0.889 (inactive) in [8], 0.124 (inactive) in [9] and 1.5 in assay [10]. Also, the composite z-score in assay [2] is -0.206.

Take `C=CCN1C(=O)[C@]2(Cc3ccccc31)N=C(c1ccc(OCCCO)cc1)O[C@@H]2c1ccccc1`: the z-score in assay [1] is -3.11 (inactive); in assay [3], 26 (active); in [4], 19.4 (active); in [5], 1.09 (inactive); in [6], 3.1 (inactive); in [7], 0.253. Besides, the z-score in [8] is -1.42 (inactive); in assay [9], 0.273 (inactive); in assay [10], -0.785. The composite z-score in assay [2] stood at 0.165.

Take `O=C(NCC(O)CO)[C@@]1(Cc2ccccc2)COC(c2ccc(OCCCO)cc2)=N1` (stereo not given in full): the z-score in [1] is 0.712 (inactive); in [3] it was 8.57 (active); in assay [4], 0.648 (inactive); in assay [5], 2.87 (inactive); in [6], 0.472 (inactive); in assay [7] it was -0.404. Besides, the z-score in [8] is -0.44 (inactive); in assay [9], 0.82 (inactive); in assay [10], 0.132. For the same compound, the composite z-score in assay [2] was -0.266.

Take `COc1ccc(C#Cc2ccc3c(c2)[C@]2(C(=O)N3)[C@H](C(=O)N3CCN(c4ncccn4)CC3)[C@H]3C(=O)O[C@H](c4ccccc4)[C@H](c4ccccc4)N3[C@@H]2c2ccc(O)cc2)cc1`: the z-score in assay [1] was -0.475 (inactive); in assay [3] it was 1.5 (inactive); in assay [4], 1.59 (inactive); in [5], 0.474 (inactive); in assay [6], 0.686 (inactive); in assay [7], -0.2. Further, the z-score in assay [8] is 1.25 (inactive); in assay [9], -0.171 (inactive); in assay [10], -0.146. Moreover, the composite z-score in [2] turned out to be 0.583.

With `COCCOC(=O)N1C(=O)[C@@]2(c3cc(C#Cc4ccc(OC)cc4)ccc31)[C@H](c1ccc(O)cc1)N1[C@H](c3ccccc3)[C@H](c3ccccc3)OC(=O)[C@H]1[C@@H]2C(=O)N1CCN(c2ncccn2)CC1`, the z-score was 0.714 (inactive) in assay [1]; 1.45 (inactive) in assay [3]; 0.876 (inactive) in [4]; -0.969 (inactive) in [5]; 0.59 (inactive) in assay [6]; -0.63 in assay [7]. Also, the z-score in [8] is 1.87 (inactive); in [9], -1.34 (inactive); in [10], -0.0267. In addition, the composite z-score in assay [2] is -0.0601.

With `O=c1cccc(-c2ccccc2)o1`, the z-score in [1] was -0.766 (inactive); in [3], 3.18 (inactive); in [4], 0.578 (inactive); in assay [5], -0.891 (inactive); in assay [6], 0.611 (inactive); in assay [7] it was -0.548. Also, the figures for the z-score in assay [8], in [9] and in assay [10] were 0.227 (inactive), -1.81 (inactive) and -0.322, respectively. Besides, the composite z-score in assay [2] is -0.0099.

For the compound `Cc1ccccc1/C=C/C=O`, the z-score in assay [1] is 0.871 (inactive); in assay [3], 0.51 (inactive); in assay [4] it was 0.146 (inactive); in assay [5], -0.0758 (inactive); in assay [6], 0.231 (inactive); in assay [7] it was -0.265. Moreover, the z-score in assay [8] is -0.59 (inactive); in [9], -0.0992 (inactive); in [10], 0.45. Moreover, in assay [2], the composite z-score is -0.147.

For `C=CC[C@]1(C(=O)O)N=C(c2ccc(OCCCO)cc2)O[C@H]1c1ccccc1CN=[N+]=[N-]`, the z-score in assay [1] was 0.0533 (inactive); in assay [3], 13.7 (active); in [4], 1.93 (inactive); in assay [5], -0.055 (inactive); in assay [6], 0.665 (inactive); in assay [7], -0.0651. Further, the z-score in assay [8] is 0.324 (inactive); in assay [9], 1.03 (inactive); in [10], 1.58. The compound also registered a composite z-score in assay [2] of 0.0425.

`CCCNC(=O)[C@@]1(c2ccc([N+](=O)[O-])cc2)CC(=O)N(CC23CC4CC(CC(C4)C2)C3)[C@@H]1c1ccc(CO)cc1I`: the z-score in [1] was 0.0121 (inactive); in assay [3], 26 (active); in assay [4], 13.3 (active); in assay [5] it was 1.82 (inactive); in assay [6] it was 1.87 (inactive); in assay [7], -0.151. In addition, the values for the z-score in assay [8], in [9] and in [10] were 1.15 (inactive), -0.037 (inactive) and 2.21, respectively. This compound gave a composite z-score in assay [2] of 0.181.

Regarding `COc1ccc([Si](C)(C)[C@H]2[C@H](CC(=O)N3CCC[C@H]3CO)O[C@@]3(C(=O)N(c4ccccc4)c4ccccc43)[C@@H]2C)cc1`, the z-score is 3.01 (inactive) in assay [1]; 1.84 (inactive) in assay [3]; -0.132 (inactive) in assay [4]; -0.0926 (inactive) in [5]; -0.284 (inactive) in assay [6]; 1.48 in assay [7]. The z-score is 1.44 (inactive) in assay [8], 1.46 (inactive) in assay [9] and 1.96 in assay [10]. In assay [2], this compound displayed a composite z-score of 0.228.
